Shiga toxin inh = inhibitors of Shiga toxin in Vero cells; Vero cells, Shiga toxin protein synthesis inhibition reporter; inhibition, % at 38.7 µM; 9.2% of 290,000 active; in the data active means inhibition mostly above about 28%, no sharp cut-off; inactive means mostly below about 43%; further: 0% is about no effect
Sm TGR block = blocks Schistosoma mansoni thioredoxin glutathione reductase | Q962Y6 | purified TGR, DTNB reduction, TNB absorbance 405 nm | Potency, µM (highest dose often 114 µM), without a hit: at the highest dose activity change, negative = inhibition, hits mostly inhibitors | 3% of 360,000 active; further: potency means the concentration at half of the fitted maximal effect; on the % scale 0 is the no-effect control and ±100 the full control effect; nearly all actives have a fitted effect of over 60% in size
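TGR 20 nM + NADPH 100 uM (dispensed conc.), cpd preinc 15 min RT; start with NADPH (500 uM addition) then DTNB (15 mM addition). Kinetic TNB absorbance, 405 nm filter. Four-parameter Hill fit across titration.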
LmPK inhibitor = inhibitors of Leishmania mexicana pyruvate kinase | Q27686 | purified LmPK, Kinase-Glo ATP luminescence, 1 h | Potency, µM (titrated, usually from 57.5 µM), inactives show at the top dose activity change, negative = inhibition, hits mostly inhibitors | 0.37% of 290,000 active; further: potency means the concentration at half of the fitted maximal effect; on the % scale 0 is the no-effect control and ±100 the full control effect
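0.1 nM LmPK, 0.5 mM PEP, 0.1 mM ADP; 50 mM imidazole pH 7.2, 7 mM MgCl2, 50 mM KCl; 1 h RT. Kinase-Glo luminescence readout, normalized to no-enzyme (full inhibition) and uninhibited wells.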
CHX counter = counter-screen hit for Shiga toxin inhibitors, cycloheximide; cell reporter, cycloheximide protein synthesis inhibition counterscreen; max response, %; 12% of 300,000 active; AID 2314; in the data active means max response mostly above about 13%, no sharp cut-off; inactive means mostly below about 14%; further: read at 38.3 µM for the half of the compounds with a filed dose; 0% is about no effect
TbPYK inhibitor = blocks Trypanosoma brucei pyruvate kinase; 0.12% of 410,000 active; Potency, µM (titrated, usually from 76.8 µM), inactives show at the highest dose activity, negative = inhibition, actives largely listed as inhibitors; TbPYK enzyme, Kinase-Glo Plus ATP luminescence, 45 min; Q57TT1; further: potency means the concentration at half of the fitted maximal effect; on the % scale 0 is the no-effect control and ±100 the full control effect; nearly all actives have a fitted effect of over 50% in size
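Activity of T. brucei pyruvate kinase was followed by Kinase-Glo Plus luminescence after the enzyme reacted 45 min at room temperature with 130 uM ADP (final) and substrate. Test compounds were added before ADP at multiple concentrations.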
FBPA Giardia inh = Giardia lamblia aldolase inhibition. A8B2U2. purified Giardia FBPA. Potency, µM (highest dose often 59.6 µM), without a hit: top-dose activity, negative = inhibition, most hits filed as inhibitors. 0.71% of 290,000 active. AID 2451; further: potency means the concentration at half of the fitted maximal effect; on the % scale 0 is the no-effect control and ±100 the full control effect; nearly all actives have a fitted effect of over 55% in size
Target sequence (A8B2U2 whole entry, looked up): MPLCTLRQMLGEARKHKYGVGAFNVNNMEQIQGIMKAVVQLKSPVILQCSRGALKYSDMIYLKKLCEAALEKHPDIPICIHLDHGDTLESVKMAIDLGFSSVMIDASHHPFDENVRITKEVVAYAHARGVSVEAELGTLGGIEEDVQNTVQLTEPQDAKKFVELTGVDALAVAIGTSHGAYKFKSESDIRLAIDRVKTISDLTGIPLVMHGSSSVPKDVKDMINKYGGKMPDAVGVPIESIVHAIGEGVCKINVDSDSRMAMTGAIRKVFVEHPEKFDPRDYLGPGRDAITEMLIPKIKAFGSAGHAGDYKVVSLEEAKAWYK
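40 nM FBPA preincubated 10 min at RT with compound (up to 57.5 uM final), then substrate plus GAPDH/TPI/NAD/arsenate coupling and diaphorase/resazurin added. Fluorescence read after 20 min at RT, 525/598 nm.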
* marks the source's active call; other numbers are inactive results; u = inconclusive; x = not tested or not shown; + = active, no number; [ ] = dose if it differs, or a comment. Only a selection was taken, and hits are over-represented in it overall. Unless noted, the call rests on the fitted dose curve; in most records, active means well fitted curve in the direction sought with a large enough effect; inconclusive means small, poorly fitted or top-dose-only effect, or another doubt; inactive means no such curve, though single readings can be large; an effect the other way counts as inactive or inconclusive.

SMILES	Shiga toxin inh	Sm TGR block	LmPK inhibitor	CHX counter	TbPYK inhibitor	FBPA Giardia inh
Oc1ccc(/C=N/Nc2cc(N3CCOCC3)nc(N3CCOCC3)n2)cc1O	-8.2	50.1µM*	1.6%	-0.7	-18.1%	u
O=C(Cc1ccccc1)N/N=C/c1ccc([N+](=O)[O-])s1	111.5*	-28.4%	4.2%	34.8	-8.7%	-1.0%
O=C(Nc1c(C(=O)Nc2ccc3c(c2)OCCO3)cnn1-c1ccccc1Cl)c1ccco1	149.5*	-3.4%	-1.7%	76.5*	1.1%	-6.6%
Cc1cccc(NC(=O)Cc2ccc(-c3ccccc3)cc2)n1	13.8	-4.2%	-3.0%	5.4	-7.5%	-7.0%
CCOC(=O)N/N=C/c1ccc(F)cc1	69.9*	-0.1%	-2.8%	38.7*	-17.0%	-1.9%
C/C(=N\Nc1ccccn1)c1ccc(Br)s1	x	x	x	x	-5.0%	x
O=C(NCc1ccccc1)C(c1ccco1)N(C(=O)c1ccccn1)c1ccccc1 (stereo not drawn)	22.5	10.4%	-2.6%	-4.7	-3.3%	x
C=C1C[C@@]23C[C@]1(O)CC[C@@H]2[C@]12C=C[C@@H](O)[C@](C)(C(=O)O1)[C@H]2[C@H]3C(=O)O	x	x	x	x	x	7.0%[21.7 µM]
CC1(CC(=O)N/N=C/c2ccc(-c3ccc(Cl)cc3)o2)OCCO1	13.2	-10.3%	-1.0%	14.5*	-3.8%	-1.7%
CCN(CC)S(=O)(=O)c1nnc(NC(=O)COc2ccc(Cl)cc2)s1	x	-2.2%	x	x	0.8%	x
O=[N+]([O-])c1ccc(COc2ccc(CNc3ccccc3)cc2)cc1	34.1	-3.5%	-5.0%	36.1*	2.7%	-2.3%
COC(=O)c1ccc(CSc2nc3ccccc3s2)o1	47.9*	-16.1%	-0.3%	55.6*	4.0%	-5.2%
O=C1CCNc2cc3ccccc3cc21	32.1	-2.8%	-3.4%	24.9*	u	34.3%
CN(CC(=O)Nc1ccccc1F)Cc1cccs1	7.9	-12.4%	-5.6%	7.8	3.0%	3.1%
CC(=O)OCC(NC(=O)C1CCCN1C(=O)OC(C)(C)C)C1OC(n2cc(F)c(=O)[nH]c2=O)C(OC(C)=O)C1OC(C)=O (stereo not drawn)	19.1	x	x	-3.7	x	4.7%
COc1ccccc1N1CCN(Cc2cc3c(cc2O)OCO3)CC1	-2.8	1.78µM*	-3.8%	-4.4	-2.4%	x
CCCn1nc(C(=O)Nc2ccc(N3CCOCC3)cc2)c2ccccc2c1=O	x	-3.4%	x	x	0.5%	x
Cc1cccc(Nc2ccccc2C(=O)OCC(=O)NCc2ccco2)c1C	29.6	-24.7%	0.4%	18.9	-1.5%	0.3%
O=C(NNC(=S)Nc1ccccc1)NNC(=S)Nc1ccccc1	5.0	x	1.1%	-2.5	-16.4%	3.9%
CC(=O)Nc1ccc(/C=N/Nc2nc3ccccc3[nH]2)cc1	61.5*	-0.2%	-9.0%	49.9*	3.6%	7.1%
COc1ccccc1C(=O)Nc1ccccc1C(=O)NCc1ccco1	10.6	-11.7%	-3.0%	32.3*	-4.6%	x
CN(C)CCN1CCN(C2CN(C3CCCC3)S(=O)(=O)C2)CC1 (stereo not drawn)	x	x	x	x	-4.2%	x
COc1ccc(NC(=O)N2CCCc3ccccc32)c(OC)c1	43.9	4.4%	0.1%	17.3*	-3.7%	7.1%
OC(c1ccc(Cl)c(F)c1)c1ncc(-c2ccccc2F)[nH]1 (stereo not drawn)	x	x	x	x	-3.9%	x
CCOC(=O)C1CCN(c2ncnc3c2cnn3-c2ccccc2)CC1	37.2	6.9%	-5.4%	18.4*	-0.1%	-0.3%
SMILES	Shiga toxin inh	Sm TGR block	LmPK inhibitor	CHX counter	TbPYK inhibitor	FBPA Giardia inh
COc1cccc(-c2cc(C(=O)N3CCc4ccccc4C3)[nH]n2)c1	38.1*	2.0%	2.5%	26.4*	-3.8%	2.2%
CCc1nc(Nc2ccc(N3CCN(C(C)=O)CC3)cc2)c2oc3ccccc3c2n1	-4.5	-31.6%	-1.0%	18.1*	-9.0%	-10.5%
O=C(N/N=C/c1ccccc1C(F)(F)F)c1ccc(O)cc1	69.3*	-19.5%	2.1%	25.5*	5.3%	-8.5%
Cc1cc(C(=O)N/N=C/c2ccc(N(C)C)o2)cs1	17.6	u	-16.5%	2.9	u	x
CCCC#CCN1CCN(C23CC4CC(CC(C4)C2)C3)CC1	-7.9	9.0%	-1.7%	-6.2	0.2%	-13.3%
CCOC(=O)C1(Cc2ccc(OC)cc2)CCN(C(=O)CCc2cnccn2)CC1	35.6	-1.8%	-2.4%	13.6*	1.8%	-5.4%
COc1ccc(S(=O)(=O)N2CCN(CC(=O)N3CCc4ccccc4C3)CC2)cc1OC	x	-21.5%	x	x	-2.3%	x
O=C(NCc1ccco1)c1cc(-c2ccccc2)on1	104.5*	-6.7%	-5.2%	48.1*	1.1%	4.2%
COc1cc(OC)c(OC)cc1CNCCc1ccc2c(c1)OCO2	-16.6	39.8µM*	-0.1%	-0.7	-0.2%	-24.3%
Cc1c(C(=O)N2CCOCC2)sc(NC(=O)CCl)c1C#N	-3.7	39.8µM*	-0.5%	-3.2	-0.7%	1.0%
O=C(Nc1ccc2c(c1)OCO2)c1cc(-c2ccncc2)nc2ccccc12	20.6	1.1%	-13.4%	18.7*	-5.1%	-9.8%
Cn1c2ccccc2c2cc(C(=O)N3CCN(CCO)CC3)sc21	13.7	-4.0%	-1.9%	13.8*	-1.3%	-17.2%
Cc1ccc(S(=O)(=O)c2ccsc2NC(=O)c2ccccc2)cc1	x	x	x	x	-7.1%	x
O=C(COC(=O)C1CC1)NCc1ccccc1Cl	29.2	20.2%	15.6%	15.5*	-7.9%	-1.1%
CN(C)S(=O)(=O)c1ccc(NC(=O)COc2cccc3c2OC(C)(C)C3)cc1	x	2.7%	x	x	0.1%	x
CS(=O)(=O)c1ccc2nc(NC(=O)c3ccccc3Cl)sc2c1	59.2*	-21.8%	-5.9%	15.4*	-4.5%	-24.8%
CCN(c1ccccc1)S(=O)(=O)c1ccc(Cl)c(NC(=O)Nc2ccc(Cl)cc2C#N)c1	46.7*	5.3%	3.8%	30.0*	-1.1%	-6.8%
COC(=O)c1c(N(S(C)(=O)=O)S(C)(=O)=O)sc2c1CCN(c1ncc(C(F)(F)F)cc1Cl)C2	9.2	-10.4%	0.9%	6.6	-4.6%	-25.0%
O=[N+]([O-])c1ccc(NCc2ccccc2)nc1	56.5*	-5.0%	0.6%	54.6*	-9.7%	-2.9%
N/C(Cc1cccs1)=N\OC(=O)COc1ccc(Br)cc1Cl	139.9*	-24.8%	0.4%	32.8*	-2.1%	7.6%
O=C(CN1CCSc2ccccc21)N1CCCCC1	x	1.8%	x	x	2.2%	x
c1ccc(-c2cc(-c3ccc(N4CCOCC4)cc3)nc3ccccc23)cc1	-9.4	-0.7%	5.1%	13.5*	4.5%	-5.1%
Cc1ccc(C)c(-n2cc[nH]c2=S)c1	20.3	0.7%	u	-0.9	u	-20.0%
CN(C)Cc1c(C(C)(C)O)[nH]c2ccc(C(F)(F)F)cc12	x	x	x	x	0.0%	x

Bioassay records (PubChem BioAssay)
